HepG2 viability – kills HepG2 cells in TGF-b inhibitor counter-screen | hit rate 0.76% among 410,000 | HepG2 CAGA-GFP viability, ATP luminescence, 18 h | AID 588856 | Potency, µM (titrated, usually from 46.1 µM), for the others: at the top dose activity change, negative = cytotoxicity, most hits filed as cytotoxic; also: potency is read from the fitted curve at half-maximal effect
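HepG2 CAGA-GFP cells (1000/well, DMEM with 1% FBS) received compound, then TGF-beta at 500 pg/mL final, and were incubated 18 hours at 37 degrees C. Viability was read by CellTiter-Glo luminescence. Media-only wells were set as complete cell-killing and DMSO as no toxicity.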
IL-1B inflam inh – blocks inflammasome-driven IL-1 beta release | THP-1 LPS/ATP IL-1B secretion, AlphaLISA, 16 h; active compounds read low | activity change, % at 57.5 µM | hit rate 4.7% among 360,000; in the data active = activity change below about -50%; inconclusive = mostly about -30% to -49%; also: % is scaled to controls: 0 for no effect and ±100 for the full control effect
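THP-1 cells pretreated 1 hr with compounds (up to 57.5 uM final), then stimulated with LPS (250 ng/mL final) plus ATP (1.25 mM final); secreted IL-1B measured by AlphaLISA after 16 hr, decreased signal indicating inhibition.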
DT40 TDP1 CPT – growth inhibition of DT40 Tdp1-/-;hTDP1 cells with camptothecin (screen for TDP1 inhibitors) | chicken DT40 Tdp1-/-;hTDP1 cells + 20 nM CPT, ATP luminescence, 48 h | Potency, µM (series often up to 46.2 µM), without a hit: at the top dose activity change, negative = growth inhibition, actives largely listed as inhibitors | hit rate 12% among 420,000 | AID 686979; also: potency is read from the fitted curve at half-maximal effect; % is scaled to controls: 0 for no effect and ±100 for the full control effect; nearly all actives have a fitted effect of over 55% in size
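Chicken DT40 Tdp1-/- cells stably complemented with human TDP1 were seeded at 400 cells/well in medium containing 20 nM camptothecin, exposed to pin-transferred compounds, and grown at 37 °C for at least 48 hr. Viability was read as ATP luminescence.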
TGFb inhibitor – blocks TGF-b signaling. HepG2 CAGA-GFP TGF-b/SMAD3 reporter, GFP fluorescence, 18 h; TGF-beta stimulated, 500 pg/mL final. Potency, µM (highest dose often 46.1 µM), for inactives: top-dose activity, negative = inhibition, hits mostly inhibitors. hit rate 1.2% among 410,000; also: potency is read from the fitted curve at half-maximal effect; % is scaled to controls: 0 for no effect and ±100 for the full control effect; nearly all actives have a fitted effect of over 65% in size
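HEPG2 CAGA-GFP cells (1000/well, DMEM with 1% FBS) were pre-incubated 2 h at 37 degrees C, given compound by pin tool, then stimulated with TGF-beta at 500 pg/mL final for 18 h before per-cell GFP fluorescence imaging.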
DT40 TDP1 no CPT – qHTS for Inhibitors of human tyrosyl-DNA phosphodiesterase 1 (TDP1): qHTS in cells in absence of CPT | DT40 Tdp1-/- hTDP1 cells, no CPT, ATP luminescence, 48 h | Potency, µM (titrated, usually from 46.2 µM), for the others: top-dose activity change, negative = growth inhibition, most hits filed as inhibitors | hit rate 15% among 420,000; also: potency is read from the fitted curve at half-maximal effect; % is scaled to controls: 0 for no effect and ±100 for the full control effect; nearly all actives have a fitted effect of over 55% in size
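No-CPT arm: Tdp1-/-;hTDP1 DT40 cells (400/well) plus compounds, incubated ≥48 hr at 37 °C. Readout CellTiter-Glo luminescence.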
TDP1 block – TDP1 (human) enzyme inhibition; Q9NUW8; recombinant TDP1, AlphaScreen DNA substrate cleavage; Potency, µM (series often up to 130 µM), for inactives: top-dose activity change, negative = inhibition, actives largely listed as inhibitors; hit rate 0.28% among 350,000; AID 485290; also: potency is read from the fitted curve at half-maximal effect; % is scaled to controls: 0 for no effect and ±100 for the full control effect; nearly all actives have a fitted effect of over 40% in size
Target sequence (Q9NUW8 whole entry, looked up): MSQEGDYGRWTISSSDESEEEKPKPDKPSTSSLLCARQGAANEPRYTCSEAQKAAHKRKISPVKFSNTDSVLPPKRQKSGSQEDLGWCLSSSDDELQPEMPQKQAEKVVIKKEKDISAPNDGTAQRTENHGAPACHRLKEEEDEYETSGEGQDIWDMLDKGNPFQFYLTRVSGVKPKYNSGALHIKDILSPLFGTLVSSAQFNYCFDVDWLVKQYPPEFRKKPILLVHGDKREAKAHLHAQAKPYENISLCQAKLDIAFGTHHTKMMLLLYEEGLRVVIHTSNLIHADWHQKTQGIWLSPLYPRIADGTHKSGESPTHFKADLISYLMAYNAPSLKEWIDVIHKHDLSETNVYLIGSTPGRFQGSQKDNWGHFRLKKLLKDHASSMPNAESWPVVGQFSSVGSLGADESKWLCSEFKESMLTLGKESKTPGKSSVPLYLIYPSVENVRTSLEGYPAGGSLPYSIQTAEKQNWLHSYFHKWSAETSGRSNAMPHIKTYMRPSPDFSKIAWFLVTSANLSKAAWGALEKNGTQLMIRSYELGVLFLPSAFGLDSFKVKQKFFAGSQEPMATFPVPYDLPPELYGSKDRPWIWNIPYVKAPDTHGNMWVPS
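E. coli-derived human Tdp1, 1 nM final. Cpd preinc 15 min RT; substrate 15 nM final, 5 min RT; AS bead mix 10 ug/ml final, 10 min RT. Signal loss = tyrosine-FITC cleavage. No-enzyme wells = max signal.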
Active calls of the source: *; u = inconclusive; x = not tested or not shown; [ ] = remark or other dose. Only some compounds are listed: those with a hit (about 19% of all), similar ones and a draw of the others. Unless noted, calls follow the shape of the dose curve; as a rule, active = well fitted curve in the direction sought with a large enough effect; inconclusive = small, poorly fitted or top-dose-only effect, or another doubt; inactive = no such curve, though single readings can be large; an effect the other way counts as inactive or inconclusive.

SMILES	HepG2 viability	IL-1B inflam inh	DT40 TDP1 CPT	TGFb inhibitor	DT40 TDP1 no CPT	TDP1 block
O=C1C=C(c2ccc(-c3ccccc3)c(F)c2)C[C@@H](c2ccc(Cl)cc2)C1	-21.0%	17.9	20.6µM*	-15.1%	u	2.9%
Cc1c(NC(=O)c2ccc(Cl)c([N+](=O)[O-])c2)cccc1-n1cnnn1	-0.2%	-99.0*	u	15.8%	u	-0.4%
Cc1ccc(S(=O)(=O)N=S(CC2CC2(Cl)Cl)CC2CC2(Cl)Cl)cc1 (centres undefined)	-24.0%	-5.4	23.1µM*	-7.1%	25.9µM*	0.0%
Cc1nn(C)c(Cl)c1CN1CCCC(C(=O)Nc2cccc(-n3cccn3)c2)C1 (centres undefined)	-16.8%	-8.6	11.6µM*	6.1%	u	0.4%
CCn1c(SCc2ccc(OC)c(F)c2)nc2ccccc2c1=O	-2.3%	-15.2	u	-14.8%	-69.7%	u
COC(=O)c1cnn(-c2ccccc2)c1-n1cccc1C=O	-10.8%	6.7	-14.0%	-18.1%	-19.2%	-2.3%
Cc1ccc(C)c(NC(=O)C(Sc2nc3ccccc3c(=O)n2CC(C)C)c2ccccc2)c1 (centres undefined)	-14.8%	-1.8	4.11µM*	10.9%	2.59µM*	4.2%
CCOC(=O)C1C(=O)C=C(c2cccs2)CC1c1ccccc1 (centres undefined)	0.4%	-11.0	u	-24.9%	16.4µM*	1.1%
COc1ccccc1C(C(C(=O)c1ccccc1)N1CCOCC1)N1CCOCC1 (centres undefined)	10.8%	8.4	13.6%	3.9%	-8.7%	x
CC(C)Oc1ccc(CNC(=O)C2CCN(C(=O)N3CCOc4ccc(Cl)cc43)CC2)cc1	-5.7%	x	6.51µM*	u	6.51µM*	9.1%
CC(C)CNC(=O)c1ccc2c(c1)C(=O)N(Cc1ccco1)C2=O	2.3%	30.0	2.5%	-2.9%	1.8%	x
CCOC(=O)c1sc(Nc2cccc(Cl)c2)nc1C	-37.5%	-87.0*	-13.4%	u	u	4.7%
O=C(NC1CC(=O)N(c2ccc(Cl)cc2)C1)c1cccs1 (centres undefined)	-22.7%	x	-25.0%	-5.6%	-19.0%	0.0%
Cc1ccc(C(=O)NC(=S)Nc2ccc(Oc3ccc(Cl)cc3)cc2)cc1	9.4%	0.0	u	-5.2%	20.6µM*	3.9%
COc1ccc2nc(N3C(=O)/C(=C/c4ccc(Cl)cc4)NC3=S)sc2c1	-3.3%	21.8	u	6.7%	20.6µM*	5.6%
CCc1ccc(NC(=O)Cn2ccn(-c3ccc(OC)cc3)c(=O)c2=O)cc1	-10.2%	x	-15.3%	-28.9%	-3.3%	0.0%
CN(C)c1ccc(C2(c3ccc(N(C)C)cc3)OC(=O)c3cc(N(C)C)ccc32)cc1	x	x	x	x	x	23.9%
COc1cc(C(c2c(C)[nH][nH]c2=O)c2c(C)[nH][nH]c2=O)ccc1OCc1ccc([N+](=O)[O-])cc1	-43.6%	-27.8	u	-12.3%	u	9.8%
CCOC(=O)c1sc2nc(CSc3ccccc3)nc(N3CCC(C(N)=O)CC3)c2c1C	-26.5%	-116.4*	u	u	23.1µM*	3.8%
CCOC(=O)CC1(C)Oc2ccccc2N1S(=O)(=O)c1ccc(C)cc1 (centres undefined)	x	0.0	20.6µM*	x	u	x
COc1cc(/C=C2\SC(N)=NC2=O)cc(Cl)c1O	-12.6%	7.8	-23.6%	16.6%	u	x
O=C(Nc1ccccc1Cl)c1ccc(-n2cccn2)c([N+](=O)[O-])c1	-0.2%	-83.2*	1.7%	-17.6%	-15.5%	8.2%
CC(C)c1ccccc1NC(=O)CNCCc1ccc(C(F)(F)F)cc1	-56.9%	-6.2	u	u	25.9µM*	x
CCOC(=O)c1c(S(=O)(=O)N2CCCC(C(=O)Nc3ccc(C)cc3C)C2)c(C)n(CC)c1C (centres undefined)	-9.2%	x	u	-27.9%	u	5.4%
O=C(NC1CCCC1)c1cnn2c(C(F)(F)F)cc(-c3ccco3)nc12	-24.6%	-6.5	-29.3%	u	u	-1.9%
SMILES	HepG2 viability	IL-1B inflam inh	DT40 TDP1 CPT	TGFb inhibitor	DT40 TDP1 no CPT	TDP1 block
COC(=O)C1=CN(c2ccc(OC)cc2)C(N)=C(C#N)C1c1ccc(OC)cc1 (centres undefined)	x	u	10.3µM*	x	u	x
O=[N+]([O-])c1cccc(S(=O)(=O)N2CN(c3ccc(Br)cc3)c3nc4ccccc4nc32)c1	0.3%	4.0	-4.3%	-2.7%	-5.4%	3.2%
Cc1c(C)c2c(OCC(=O)NCC(O)c3ccccc3)cc3c(c2oc1=O)CCC(C)(C)O3 (centres undefined)	-0.8%	-2.7	u	-4.3%	u	x
CC(OC(=O)c1cccnc1Cl)C(=O)Nc1ccc2c(c1)OCO2 (centres undefined)	-21.2%	12.5	u	-26.1%	20.6µM*	-0.1%
COC(=O)C(Cc1ccccc1)NC(=O)CCNC(=O)c1ccco1 (centres undefined)	0.2%	-3.9	3.7%	-5.6%	-5.4%	5.2%
COc1cccc(CNC(=O)CSc2c3c(nc4ccc(Cl)cc24)CCCC3)c1OC	-57.3%	x	7.31µM*	u	9.2µM*	0.0%
COc1ccc(C(C)=O)cc1CSc1nc2cc(C(=O)O)ccc2c(=O)n1Cc1ccccc1	-10.9%	0.0	-28.5%	-11.8%	u	3.1%
Cc1ccc(S(=O)(=O)N2CC3(O)CN(C(=O)OC(C)C)N(C(=O)OC(C)C)CC3(OC(=O)NCc3ccccc3)C2)cc1 (centres undefined)	-23.2%	-23.6	u	u	20.6µM*	x
Cc1cc(NC(=O)CSc2nnc(-c3ccccc3Cl)o2)no1	-11.7%	20.9	-11.5%	-4.2%	-9.0%	x
COc1cc(CNC(=O)c2ccc(Cn3nc(C)c(Cl)c3C)o2)cc(OC)c1	-44.6%	-11.7	u	-25.2%	8.2µM*	2.3%
CCCc1nc2ccc(C)cn2c1Cc1cccc(Cl)c1	-6.0%	2.1	u	u	16.4µM*	x
COc1ccc(CNC(=O)C(C)N2Cc3ccccc3C2=O)cc1 (centres undefined)	9.7%	x	-3.3%	-1.5%	-20.2%	-1.9%
COc1ccc(NCc2cc3cc4c(cc3n(CC(=O)Nc3cc(C)cc(C)c3)c2=O)OCO4)cc1	1.4%	x	x	13.2%	x	2.8%
CCCCCCC(C)NC(=S)Nc1cc(S(=O)(=O)N(C)C)ccc1C (centres undefined)	-32.8%	-2.4	u	u	23.1µM*	4.3%
